Test results from PubChem BioAssay AID463193 (University of Pittsburgh Molecular Library Screening Center, 2010).
About 1,900 (1%) of roughly 190,000 compounds were called active.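 Rule for the calls: active = percentage of spot-positive cells more than 3 SD above its plate mean, without a fluorescence outlier flag or 80% toxicity; inconclusive = no clear call, values can overlap the other calls; inactive = the rest.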 Many of the other results were omitted from the sample, so actives are more common in it than they were.

Assay: autophagy modulators in MEF cells, primary screen, imaging, high-content, MEF GFP-LC3 (AID 463193);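 for % cells with GFP-LC3 spots: spot-positive cell cutoff set from DMSO-treated cells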;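 for toxicity: cell loss after 18 h compound exposure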
Conditions: MEF GFP-LC3 puncta imaging, at 10 µM; % cells with GFP-LC3 spots: stronger effect = higher value; toxicity: measured here: cell loss, nuclei count

| SMILES | % cells with GFP-LC3 spots | toxicity |
| --- | --- | --- |
| CCCN1CC=C2C(C#N)=C(N)C(C#N)(C#N)C(c3cc(OC)ccc3OC)C2C1 (stereo unspecified) | 99.7% (active) | 9.7% |
| CC1CCc2sc(C(=O)N/N=C/C3CCCCC3)cc2C1 (stereo unspecified) | 20.3% (active) | -2.28% |
| CC(=O)NC1=NN(C(C)=O)C(C)(c2ccc(C)cc2)S1 (stereo unspecified) | 4% (inactive) | -6.62% |
| Cc1nonc1NC(=O)CSc1nc2ccccc2cc1C#N | 0.583% (inactive) | -8.81% |
| CC(C)OC(=O)C(C#N)c1nc2ccccc2nc1N1CCN(Cc2ccccc2)CC1 (stereo unspecified) | 41.3% (active) | 2.68% |
| CCn1nc(C)c(/C=N/NC(=O)Cc2ccc(Cl)cc2)c1C | 4.23% (inactive) | 8.44% |
| Cc1ccccc1Cn1nc(C)c(NC(=O)C(F)(F)F)c1C | 25.2% (inactive) | -15.5% |
| C=CCOc1c(Br)cc(/C=N\n2nnnc2N)cc1OC | 6.77% (inactive) | 29% |
| COc1cccc(C(=O)Nc2ccc(N3CCCC3)cc2)c1 | 41.2% (active) | 21.3% |
| C/C(Cc1ccccc1)=N\NC(=O)CNC(=O)c1cccc(Br)c1 | 6.35% (inactive) | 7.09% |
| CCOC(=O)Cc1ncccc1C(=O)Nc1ccc(OC)cc1 | 2.71% (inactive) | -9.63% |
| CCCCCC1CCC(c2nnc(SCC(C)=O)o2)CC1 (stereo unspecified) | 10.7% (active) | -6.19% |
| COc1ccc(CCc2nnc(CCC(=O)NCc3cnn(-c4ccccc4C)c3)o2)cc1 | 10.6% (inactive) | -18.2% |
| COc1ccc(OC)c(NC(=O)Cn2c(=O)oc3ccccc32)c1 | 18.4% (active) | 3.57% |
| Cc1nc2ccccc2cc1O | 1.86% (inactive) | -9.74% |
| COc1cc(CNc2ncn[nH]2)ccc1OCc1ccccc1C | 0.305% (inactive) | 8.6% |
| Cc1cc([N+](=O)[O-])nn1CCCC(=O)Nc1cccnc1Cl | 8.6% (inactive) | 1.08% |
| CCCC(=O)NC(=S)Nc1ccc(CN2CCOCC2)cc1 | 10.3% (inactive) | -3.3% |
| O=C(CN1C(=O)/C(=C/c2ccccc2F)Sc2ccccc21)NCc1cccnc1 | 0.409% (inactive) | -0.091% |
| COc1ccc(-c2csc(Nc3ccc(O)cc3)n2)cc1 | 16.2% (active) | 17.3% |
| CCOc1cccc(OCCCOc2cccc3cccnc23)c1 | 3.63% (inactive) | -4.48% |
| O=C(O)CCC(=O)Nc1nc2ccc([N+](=O)[O-])cc2s1 | 6.76% (inactive) | 11.6% |

| SMILES | % cells with GFP-LC3 spots | toxicity |
| --- | --- | --- |
| COc1ccc(OC)c(NC(=S)N2CCc3ccccc3C2)c1 | 1.08% (inactive) | -17.2% |
| Cc1ccc(C(=O)/C=C/Nc2ccc(S(=O)(=O)Nc3onc(C)c3C)cc2)cc1 | 2.91% (inactive) | 14.6% |
| Cc1c(CN2CCC(CO)(CCOc3ccccc3)CC2)[nH]c2ccc(Cl)cc12 | 14.1% (inactive) | -12.9% |
| Cc1c(Cl)cccc1NC(=O)CSc1ccc(-c2cccnc2)nn1 | 0.277% (inactive) | -2.28% |
| O=C(NCC(=O)N(CC1CCCO1)C(C(=O)NC1CCCCC1)c1ccccc1)c1ccco1 (stereo unspecified) | 0.515% (inactive) | -9.95% |
| CC(C)(C)NC(=O)CN(C(=O)c1ccc(Cl)nc1)c1cccc2ccccc12 | 0.133% (inactive) | -8.05% |
| Cc1ccc(/C([O-])=C(/C(=S)NCc2ccco2)[n+]2ccccc2)cc1[N+](=O)[O-] | 1.01% (inactive) | 4.63% |
| CN(C)c1ccc(-n2cccc2/C=N/n2cnnc2)cc1 | 4.65% (inactive) | -2.02% |
| CN(C)S(=O)(=O)N1CCN(c2ccc([N+](=O)[O-])cc2)CC1 | 20% (active) | 4.08% |
| Cc1ccc(OCC(=O)Nc2ccc(-c3nc4ncccc4o3)cc2)cc1 | 13.3% (inactive) | -0.528% |
| CCOc1ccc(Br)cc1S(=O)(=O)N1CCC(C(=O)O)CC1 | 6.06% (inactive) | 14.1% |
| O=C(Nc1nc2ccc([N+](=O)[O-])cc2s1)c1ccc(S(=O)(=O)N2CCCc3ccccc32)cc1 | 16.8% (inactive) | 25.4% |
| COc1cccc2c(O)cc(=O)n(C)c12 | 6.52% (inactive) | 15.8% |
| COC(=O)c1ccccc1NC(=O)c1cncc(Br)c1 | 6.11% (inactive) | -8.54% |
| CSc1nc2ccccc2c(=O)n1Cc1ccc(F)cc1 | 35.2% (active) | 0.835% |
| CCOC(=O)/C(C#N)=C/c1cn(CCC(=O)O)nc1-c1ccc(Br)cc1 | 0.855% (inactive) | -6.28% |
| CCOC(=O)c1c(NC(=O)C(C)Sc2c[nH]c3ccccc23)sc2c1CCC2 (stereo unspecified) | 5.48% (inactive) | 2.6% |
| O=C(Cc1c(F)cccc1Cl)Nc1ccc(-n2cnnn2)cc1 | 1.73% (inactive) | 5.48% |
| Cc1cc(C(=O)N/N=C/c2cc([N+](=O)[O-])cc(C)c2O)n[nH]1 | 6.01% (inactive) | 8.83% |
| Cc1ccc(NC(=O)CN(C)Cc2ccc(F)cc2)c([N+](=O)[O-])c1 | 5.2% (inactive) | 3.98% |
| CCCOc1ccc(NC(=O)C2CCCNC2=O)cc1 (stereo unspecified) | 12.2% (inactive) | -1.43% |
| O=C(Cc1ccc(Cl)cc1)NCc1nc(-c2ccccc2)no1 | 1.76% (inactive) | 18% |

| SMILES | % cells with GFP-LC3 spots | toxicity |
| --- | --- | --- |
| COC(=O)N/N=C/c1ccc(/C=N/NC(=O)OC)cc1 | 0.31% (inactive) | -3.93% |
| CC(=O)C1(C)N(O)C(C)(C)C(c2cccs2)=[N+]1[O-] (stereo unspecified) | 3.17% (inactive) | -3.76% |
| C=CCNC(=O)CC12CC3CC(C1)CC(CC(=O)NCC=C)(C3)C2 | 23% (inactive) | 16.8% |
| COc1ccc2[nH]c(C)c(CCN(Cc3cccs3)C(=S)Nc3ccccc3OC)c2c1 | 12.3% (inactive) | 16.6% |
| CC(=O)c1cc(NC(=O)c2ccccc2)c(=O)oc1/C=C/N(C)C | 2.32% (inactive) | 8.72% |
| CCC1CCc2c(sc(NC(C)=O)c2C#N)C1 (stereo unspecified) | 6.62% (inactive) | -8.42% |
| O=C(CCCN1C(=O)/C(=C/c2ccccc2)SC1=S)Nc1ccc(O)cc1 | 5.17% (inactive) | 20.5% |
| CCC1=C(C(=O)OC)C(c2cc(OC)ccc2OC)C(C#N)=C(N)O1 (stereo unspecified) | 2.22% (inactive) | -10.7% |
| COc1ccc(OC)c(NC(=O)CN2CCN(C(=O)c3ccco3)CC2)c1 | 0.967% (inactive) | 2.86% |
| Cc1ccc(C2CC(c3cccc(C)c3)n3nc(N)nc3N2)cc1 (stereo unspecified) | 4.2% (inactive) | 10.4% |
| O=C(Nc1ccc(Br)cn1)c1ccc([N+](=O)[O-])cc1Cl | 25.9% (inactive) | 12.1% |
| Cc1ccc(CC(=O)Nc2cccc(C#N)c2)cc1 | 1.19% (inactive) | -8.28% |
| COc1ccc(C(=O)NNc2cc(C)nc(NNC(=O)c3ccc(OC)cc3)n2)cc1 | 0% (inactive) | -3.42% |
| CC1=NN(C(=O)CCc2ccccc2O)C(O)(C(F)(F)F)C1 (stereo unspecified) | 3.31% (inactive) | -3.6% |
| C/C(=N/Nc1ccc(Cl)cc1)c1cnnc(-c2ccccc2)n1 | 45.6% (active) | -1.98% |
| c1ccc(C2c3[nH]c4ccccc4c3CCN2Cc2cccn2-c2cccnc2)nc1 (stereo unspecified) | 1.12% (inactive) | -2.12% |
| O=C(NNC(=O)c1cc2c(s1)CCCC2)c1ccccc1 | 9.94% (inactive) | -13.8% |
| CC1(C)CCCC2=C1CC1C(=O)N(c3ccccc3)C(=O)C1C2 (stereo unspecified) | 3.25% (inactive) | 1.28% |
| O=C(COc1ccc(Cl)cc1)N1CCN(c2cccc(C(F)(F)F)c2)CC1 | 9.65% (inactive) | -3.29% |
| CCc1nc(Nc2ccc3nccnc3c2)c2oc3ccccc3c2n1 | 19% (active) | -4.67% |
| CCCC(=O)NC(C)C(c1cccs1)N1CCN(c2ccccc2)CC1 (stereo unspecified) | 5.17% (active) | 28.7% |
| c1cc(-n2cnnn2)ccc1NC1=NCCC1 | 12.1% (active) | -6.55% |

| SMILES | % cells with GFP-LC3 spots | toxicity |
| --- | --- | --- |
| CCOC(=O)N1CC=C2C(C#N)=C(N)C(C#N)(C#N)[C@H](c3cccs3)[C@H]2C1 | 11.3% (inactive) | -6.29% |
| O=C(N/N=C/c1ccc(Br)o1)c1cncc(Br)c1 | 33.5% (inactive) | -0.407% |
| COc1ccc(N2CCN(C(=O)CNS(=O)(=O)c3ccc(C)c(C)c3)CC2)cc1 | 0.151% (inactive) | -10.1% |
| Cc1ccccc1CN1C[C@@H]2C[C@@H](c3ccc4nsnc4c3)N3CCC[C@@]23C1=O | 34.4% (active) | 24.5% |
| C=CCNc1nc(Nc2ccc(Cl)cc2)nc(OC)n1 | 0.706% (inactive) | 0.881% |
| CCOc1ccccc1N1CCN(C(=O)COc2ccc3c(C)cc(=O)oc3c2)CC1 | 3.98% (inactive) | 7.33% |
| COc1ccc(NC(=O)C(=O)NCC(=O)Nc2cccc(C(F)(F)F)c2)cc1 | 8.9% (active) | 11.1% |
| Cn1c(C(=O)NCCCN2CCN(c3cccc(Cl)c3)CC2)cc2c(=O)n(C)c3ccccc3c21 | 6.58% (inactive) | 2.89% |
| COc1cc(/C=N\Nc2ccc([N+](=O)[O-])cn2)ccc1OCC(=O)O | 1.45% (inactive) | -6.18% |
| CSc1ncnc2sc(C)c(C)c12 | 10.2% (inactive) | 24.5% |
| COc1ccc(CC(=O)Nc2ccc(-c3nnc(-c4ccc(C)cc4)o3)cc2)cc1 | 39.9% (active) | 9.61% |
| O=C(CSc1ncnc2c1nnn2Cc1ccc(F)cc1)NC1CCCC1 | 19.5% (inactive) | 3.4% |
| CCN(CC(=O)NCCc1ccccc1)S(=O)(=O)c1ccccc1 | 12% (inactive) | 29.2% |
| CC(Nc1nc(N2CCCC2)nc2ccccc12)c1ccccc1 (stereo unspecified) | 13.8% (active) | -2.79% |
| O=C(c1ccc2ccccc2n1)N1CCN(c2ccccc2Cl)CC1 | 4.83% (inactive) | -5.94% |
| O=C(CSc1nnc(-c2ccncc2)n1-c1ccc(Cl)cc1)Nc1ccc(C(=O)O)cc1 | 1.88% (inactive) | -0.961% |
| O=C(O)COc1ccc(/C=N/O)cc1Br | 17% (inactive) | 9.84% |
| CC(C)[C@H](NC(=O)c1ccc(F)cc1)C(=O)OCC(=O)NC(=O)c1cccn1C | 10.6% (inactive) | -0.516% |
| CCc1cc(Br)ccc1NC(=O)C1CCCO1 (stereo unspecified) | 2.25% (inactive) | -4.23% |
| O=C(O)CS/C(=C\c1ccc(F)cc1)c1nc2ccccc2s1 | 5.4% (inactive) | -6.27% |
| CC(C)(C)NC(=O)NC(=O)CN1CCC(Cc2ccccc2)CC1 | 8.11% (active) | 52.4% |
| O=C(NCc1ccncc1)C(=O)NCc1ccco1 | 0.301% (inactive) | -9.14% |
